High-throughput results (PubChem BioAssay)
TLR9-MyD88 inh – inhibitors of TLR9-MyD88 association in cells, primary screen, cell-based, CHO, BLA complementation, fluorescence. CCF4 FRET ratio. AID 504734, 2011. 340,000 tested, 0.21% active. inhibition, % at 4.98 µM. Toll-like receptor 9 (Homo sapiens) + Myeloid differentiation primary response protein …;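 active = inhibition above the mean over all tested compounds plus 3 SD, cut at about 21% in these data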
ANO1 block – TMEM16A chloride channel inhibitors, primary screen, cell-based, HTS | HEK293 TMEM16A/YFP iodide influx fluorescence, ionomycin | Anoctamin-1 (Mus musculus), Q8BHY3 | 310,000 tested, 1.2% active | normalized B-score (activity score, 25-100; higher = stronger inhibition) at 10 µM;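 active = ratio plate-corrected score three or more library SD toward inhibition, starting fluorescence score within five deviations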;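 also: score derived from kinetic fluorescence span divided by baseline fluorescence per well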
ANO1 activ – TMEM16A chloride channel activators or potentiators, primary screen, cell-based, HTS | Anoctamin-1 (Mus musculus), Q8BHY3 | HEK293 TMEM16A/YFP-H148Q/I152L, iodide quench fluorescence; active compounds read low | B-score at 10 µM | 340,000 tested, 0.3% active;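 active = fluorescence-ratio B-score plate-corrected deviation score at least 3 library SD below zero, with starting fluorescence score within 5 deviations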;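 also: channel opened by trigger with iodide after compound preincubation; score built on the fluorescence ratio of max minus min over baseline; more negative score means more quench and so TMEM16A activation or potentiation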
TLR4-MyD88 BLA – inhibitors of TLR4-MyD88 association in cells, primary screen, cell-based, HeLa CL3-4, BLA complementation, FRET ratio | Toll-like receptor 4 (Homo sapiens) + Myeloid differentiation primary response protein … | HeLa CL3-4 TLR4/MyD88 BLA complementation | inhibition, % at 8.4 µM | 200,000 tested, 0.18% active; in the data active = inhibition above about 25%
HTR2A ag – mouse Htr2a agonists via beta-arrestin recruitment, primary screen, cell-based, luminescence; 360,000 tested, 0.66% active; AID 624169, 2012; 5-hydroxytryptamine receptor 2A (Mus musculus), P35363; activation, % at 7.6 µM; CHO-K1 mHTR2A beta-arrestin complementation; percent of 30 µM serotonin response;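 active = activation above a run cutoff, the mean activation of all tested compounds plus 3 SD, cut at about 14% in these data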
NOD2 RIPK2 PPI – NOD2-RIPK2 binding disruptors in cells, primary screen, fluorescence, CHO cells, BLA complementation; Receptor-interacting serine/threonine-protein kinase 2 (Homo sapiens), O43353; CCF4 ratio; inhibition, % at 4.98 µM; 360,000 tested, 0.38% active; AID 624267, 2012; in the data active = inhibition above about 21%
NOD2-RIPK2 conf – NOD2-RIPK2 binding disruptors, retest, confirmation, fluorescence, CHO cells, BLA complementation, triplicate | shares compounds with NOD2 RIPK2 PPI | CCF4 FRET | inhibition, % at 4.98 µM | 1,200 tested, 70% active | AID 624370, 2012;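 active = mean inhibition across replicates above a set limit taken from the earlier primary screen, cut at about 21% in these data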
BLA counter – counter-screen for NOD2-RIPK2 interaction inhibitors: BLA reporter; shares compounds with NOD2 RIPK2 PPI; CHO BLA reporter, CCF4 FRET ratio, counterscreen; inhibition, % at 4.98 µM; 1,200 tested, 57% active; AID 624371;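 active = mean inhibition above the low-control mean inhibition plus three low-control SD, cut at about 11% in these data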
Hits are given with their value; i = inactive; nt = no result given. Shown are actives, neighbours in structure and some others; about 2.4% of the full set was active somewhere.

SMILES	TLR9-MyD88 inh	ANO1 block	ANO1 activ	TLR4-MyD88 BLA	HTR2A ag	NOD2 RIPK2 PPI	NOD2-RIPK2 conf	BLA counter
Cc1cc(C(=O)Nc2nncs2)oc1C	i	i	i	nt	i	i	nt	nt
CC(OC(=O)c1ccc(S(C)(=O)=O)c([N+](=O)[O-])c1)C(=O)NC1C2CC3CC(C2)CC1C3 (configuration not stated)	nt	nt	nt	nt	i	25	65	i
CC(=O)ON=C1C=CC(=C(C#N)c2ccccc2)C=C1	nt	nt	nt	nt	i	26	35	i
CCCC(=O)Oc1c(S(=O)(=O)c2ccc(C)cc2)c(C)nn1C(C)(C)C	i	i	i	i	i	i	nt	nt
COc1ccc(S(=O)(=O)Nc2cccc(S(=O)(=O)N3CCCCCC3)c2)cc1	i	i	i	i	i	i	nt	nt
CC(C)(C)c1ccc(C(=O)NC(=O)COC(=O)c2ccc(Br)o2)cc1	i	nt	i	nt	i	i	nt	nt
Cc1cc2[nH]c3c4ccccc4nc(C)c3c2cc1C	i	nt	i	nt	i	21	26	i
O=C(O)c1cccc(Nc2ccc3nonc3c2[N+](=O)[O-])c1	i	i	i	nt	i	i	nt	nt
O=C(NC1CCCCC1)N(Cc1ccccc1)Cc1ccco1	i	i	i	i	i	i	nt	nt
O=C1C(O)=CC(=C(c2ccccc2)c2ccccc2)c2ccccc21	i	nt	i	nt	i	34	i	i
Cc1cc(/C=N/n2cnnc2)c(C)n1-c1ccc(Cl)cc1	i	i	i	i	i	i	nt	nt
COc1ccc(OCCN2CCC(C(=O)NC(c3ccc(C)cc3)c3ccccn3)CC2)cc1 (configuration not stated)	nt	nt	nt	nt	i	21	i	i
O=C(COC(=O)c1ccccc1)NCc1cccs1	i	i	i	i	i	i	nt	nt
CSCC[C@@H](CO)NC(=O)[C@H]1O[C@@H](n2ccc(N)nc2=O)[C@H](O)[C@@H]1O	nt	nt	nt	nt	i	29	i	i
Cc1ccc(C2CC(c3ccccc3)=NN2C(=S)Nc2ccccc2)o1 (configuration not stated)	i	i	i	i	i	48	i	i
COc1ccc(C)c2sc(NC(=O)c3cccc(N4C(=O)CCC4=O)c3)nc12	i	i	i	nt	i	22	i	i
COc1ccc(OCC(O)Cn2c(=N)n(Cc3ccccc3)c3ccccc32)cc1 (configuration not stated)	i	i	i	i	i	i	nt	nt
CC(C)(C)c1cc(C(=O)CCN2CCOCC2)cc(C(C)(C)C)c1O	i	i	i	nt	i	48	i	i
CCOc1ccc(C(=O)NC(=S)Nc2ccccn2)cc1[N+](=O)[O-]	i	i	i	i	i	i	nt	nt
C=C(C)C1Cc2c(C)nn(-c3ccccc3)c2C1 (configuration not stated)	i	i	i	i	i	i	nt	nt
CCc1ccc(OC)c(S(=O)(=O)Nc2ccc(Cc3ccncc3)cc2)c1	i	i	i	nt	i	i	nt	nt
CCOC(=O)C1=CC[C@@H](c2ccccc2)N(S(=O)(=O)c2ccc(C)cc2)[C@H]1C#N	nt	nt	nt	nt	i	44	i	i
O=C1CCC(=O)N1c1nc2n(n1)C(c1ccccc1)C=C(c1ccc(Br)cc1)N2 (configuration not stated)	i	i	i	i	i	39	i	12
CCN(CC)S(=O)(=O)c1ccc(NC(=O)c2ccc(Sc3nncn3C)c([N+](=O)[O-])c2)cc1	i	i	i	i	i	i	nt	nt
